Rows were chosen to be rich in hits. Some 2.8% of all compounds tested hit in one or more screens of this group.
KKLEB tox: cytotoxicity in KKLEB CF airway cells, primary screen, cytotoxicity control for CF NF-kB inhibitor project, cell-based, uHTS, fluorescence assay plates. AID 602141, 2011. 0.36% of 360,000 active. KKLEB CF airway cells viability, ATPlite luminescence, overnight; stronger effect = lower value; cells stimulated with P. aeruginosa culture filtrate. activity change (cytotoxicity), % at 5 µM;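 active = corrected activity change at or below -50% at 5 µM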
TRPM1 prom inh: inhibitors of MITF-dependent TRPM1 promoter reporter, primary screen, cell-based, SK-MEL-5, single point, luciferase; SK-MEL-5 TRPM1 promoter luciferase, 24 h; inhibition, % at 12.5 µM; 0.83% of 330,000 active;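 active = mean inhibition across replicates of 60% or more, whatever share of single replicates reaches that level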
Peg3 prom inh-1: Peg3 promoter-driven luciferase inhibitors, primary screen, cell-based, HeLa, luciferase luminescence | AID 588405, 2011 | inhibition, % at 20 µM | HeLa PEG-Prom luciferase reporter, overnight | 1.7% of 360,000 active;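 active = inhibition of at least 50% at 20 µM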
HIF-2a inh: HIF-2a reporter inhibitors, primary screen, luminescence, 786-0 RCC cells. 786-0 RCC cells HIF-2a reporter, luciferase luminescence, overnight. inhibition, % at 18.8 µM. 0.72% of 360,000 active;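 active = inhibition of the luminescence signal of 40% or more relative to plate controls, in a single-dose primary screen at 18.75 µM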
B2AR ag: beta2AR agonists driving receptor internalization, primary screen, cell-based, FAP fluorogen, flow cytometry; 0.43% of 340,000 active; response, % (concentration not given with the values); Am2.2-beta2AR cells; AID 504454, 2011; Beta-2 adrenergic receptor (Homo sapiens), P07550;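 active = response above a set limit, near 3 SD of response in nonfluorescent compounds, cut at about 42% in these data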
Target sequence (P07550 whole entry, looked up): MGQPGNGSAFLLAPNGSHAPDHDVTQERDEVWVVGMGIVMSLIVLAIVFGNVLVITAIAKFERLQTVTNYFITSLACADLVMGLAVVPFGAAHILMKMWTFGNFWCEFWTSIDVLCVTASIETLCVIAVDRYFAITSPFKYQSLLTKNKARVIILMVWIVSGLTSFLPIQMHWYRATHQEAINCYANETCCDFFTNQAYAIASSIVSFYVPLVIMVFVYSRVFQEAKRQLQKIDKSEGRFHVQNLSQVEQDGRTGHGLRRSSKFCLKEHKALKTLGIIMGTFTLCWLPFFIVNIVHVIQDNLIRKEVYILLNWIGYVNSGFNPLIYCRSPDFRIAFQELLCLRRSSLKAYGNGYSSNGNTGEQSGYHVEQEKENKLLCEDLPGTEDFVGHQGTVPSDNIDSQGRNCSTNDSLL
CF NFkB block: inhibitors of PAF-induced NF-kB signaling, primary screen, cell-based, GFP fluorescence, uHTS. KKLEB NF-kB-GFP reporter, GFP fluorescence overnight. inhibition, % at 5 µM. 0.86% of 360,000 active. AID 588850, 2011;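 active = at least 50% inhibition at 5 µM, scaled per plate between neutral and stimulator controls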;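 also: PAF is a Pseudomonas aeruginosa culture filtrate used as stimulus; plate controls were PAF-stimulated DMSO wells for no effect and unstimulated DMSO wells for full effect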
Peg3 prom inh-2: Peg3 promoter reporter inhibitors, retest, confirmation, cell-based, HeLa, luciferase reporter, single concentration. shares compounds with Peg3 prom inh-1. HeLa PEG-Prom luciferase reporter, luminescence, overnight. inhibition, % at 20 µM. 84% of 1,300 active. AID 602417, 2012;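 active = at 20 µM dose, 40% or more inhibition averaged across four replicates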
* marks the source's active call; other numbers are inactive results; . = not tested or not shown.

SMILES	KKLEB tox	TRPM1 prom inh	Peg3 prom inh-1	HIF-2a inh	B2AR ag	CF NFkB block	Peg3 prom inh-2
C=CCc1cccc(/C=N/NC(=O)C(C)Nc2ccc(C)cc2)c1O (stereo not drawn)	-32.8	25.6	55.0*	24.3	18.2	44.9	41.2*
O=C(Nc1ccccc1)c1nc[nH]c1C(=O)NCCCNC(=O)c1[nH]cnc1C(=O)Nc1ccccc1	-29.2	4.5	62.7*	0.7	4.7	17.1	46.3*
CCOc1cnn(-c2cc(Oc3ccc(C)cc3)ncn2)c(=O)c1Cl	-3.9	5.9	-4.5	-8.9	-16.0	8.1	.
CC(C)CC(=NNC(=O)c1ccncc1)c1cc(Cl)ccc1O	-8.0	54.8	63.6*	14.2	13.9	33.5	73.4*
CCN(c1ccccc1)S(=O)(=O)c1ccc(C(=O)N(CCCN(C)C)c2nc3cc4c(cc3s2)OCO4)cc1	-3.5	-3.5	52.1*	-2.9	30.9	23.5	81.1*
CCCS(=O)(=O)c1ncc(Cl)c(C(=O)Nc2ccc(S(=O)(=O)Nc3ncccn3)cc2)n1	-1.8	5.4	13.8	-4.8	-3.6	20.0	.
CC1(c2ccccc2)CC(C)(C)N2C(=O)C3(C(C#N)=C(N)Oc4cc(O)ccc43)c3cccc1c32 (stereo not drawn)	4.1	3.0	22.3	32.6	10.2	12.8	.
C=CC(C)(C)c1c2occc2c(O)c2ccc(=O)oc12	-18.9	.	13.2	-12.9	2.8	5.1	.
CNc1nc(NCc2ccc(N(C)C)cc2)c2sccc2n1	-13.7	.	-31.5	-13.5	.	19.5	.
CC(C)CC(N)c1csc(NC(=O)Nc2ccccc2C(C)C)n1 (stereo not drawn)	-7.5	.	71.8*	9.2	.	9.2	84.1*
COCC(C)n1c(C)cc(C(=O)COC(=O)c2cccn2C)c1C (stereo not drawn)	-0.7	41.9	55.5*	11.8	-7.1	4.9	45.3*
CC(C)(C)NC(=O)C(C1CC1)n1c(-c2ccccc2)nc2ccccc21 (stereo not drawn)	.	.	.	-20.1	.	.	.
COC(=O)c1ccc(Nc2cc(C)nc3ccc(C)cc23)cc1	-7.3	75.8*	55.5*	18.8	-6.3	-9.0	89.4*
CCc1nc2ccc(C(=O)N3CCN(S(=O)(=O)CC)CC3)cn2c1N(CC)Cc1cccc(Br)c1	-20.9	.	1.9	4.1	.	-7.8	.
Cc1ccc2sc(N(CCCN(C)C)C(=O)c3ccc(S(=O)(=O)N4CCc5ccccc5C4)cc3)nc2c1C	-46.9	64.6*	59.5*	26.7	29.6	-14.9	57.1*
CCOc1cccc(NCc2cc3c(C(C)(C)C)nn(-c4ccccc4)c3[nH]c2=O)c1	26.6	5.6	5.0	3.2	3.5	0.6	.
COc1ccc2c(c1)sc1nc(-c3ccccc3)cn12	-96.2*	90.8*	85.1*	78.4*	12.3	22.4	73.9*
CC1(C)CC(Cc2ccc(Cl)nc2)N(C(=O)OC(C)(C)C)C1 (stereo not drawn)	-4.6	.	-1.3	-4.2	.	13.9	.
O=C(Nc1ccc(F)cc1)C(c1cccc(F)c1)N1CCN(c2cccc(C(F)(F)F)n2)CC1 (stereo not drawn)	.	.	.	-41.5	.	.	.
CCOc1cccc2sc(N(CCCN(C)C)C(=O)c3ccc(S(=O)(=O)N(CC)Cc4ccccc4)cc3)nc12	-16.0	56.9	94.9*	-4.6	24.7	9.1	97.4*
COc1ccc(NC(=O)CSc2ccccc2)c(OC)c1	-1.1	-41.2	-228.9	-198.1	-2.7	4.9	.
Cc1cc(NC(=O)C2CCCC2)nc2c1c(=O)oc1ccccc12	19.8	4.5	4.5	-55.7	-13.5	-34.4	.
CCCCn1c(N)c(N(CC(C)C)C(=O)c2cc(Br)c(Br)s2)c(=O)[nH]c1=O	-6.5	35.0	81.2*	-2.8	-2.0	14.9	41.4*
CCN(CC)c1ccc(NC(=O)Cn2c(C(C)NC(=O)c3ccccc3)nc3ccccc32)cc1 (stereo not drawn)	-5.1	6.2	78.5*	-3.3	-1.1	-2.1	10.0
Cc1ccc(S(=O)(=O)c2ncccc2N)cc1	8.3	1.2	2.6	20.6	-3.8	-3.0	.
SMILES	KKLEB tox	TRPM1 prom inh	Peg3 prom inh-1	HIF-2a inh	B2AR ag	CF NFkB block	Peg3 prom inh-2
CN(C)CCNc1ccc2nnn3c4ccc(O)cc4c(=O)c1c23	-16.6	25.4	74.9*	27.0	-2.5	-30.2	55.8*
CCOC(=O)c1sc(NC(=O)CN2C(=O)c3cccc4cccc(c34)C2=O)nc1C	-30.7	5.4	-10.6	-11.6	15.5	27.9	.
Cc1ccc(NCCN(C)C)c2c(=O)c3cc(O)ccc3sc12	-23.9	93.4*	105.9*	23.8	-7.0	-136.3	100.2*
O=C(NCCc1ccccc1)c1ccc2c(c1)OCO2	-4.7	53.4	57.8*	54.4*	-5.2	10.9	51.8*
Cc1cccc(OCC(=O)NCC(=O)N/N=C/c2cc(Br)cc(Br)c2O)c1	-0.4	8.8	57.3*	14.2	9.2	8.6	63.3*
CCN(CC)C(=O)C1=C(C)N(CCC2=CCCCC2)C(=O)C(CC(=O)NCCCN(C)C)C1 (stereo not drawn)	6.4	.	-2.7	8.8	.	-7.4	.
O=C(NNC(=O)c1cc(S(=O)(=O)N2CCOCC2)ccc1Cl)c1ccc(F)cc1	17.5	.	1.6	14.8	.	-25.9	.
COCOCCn1cc(CN2CCS(=O)(=O)N(Cc3ccc(-c4ccc(Cl)c(Cl)c4)cc3)C(C(C)C)C2=O)nn1 (stereo not drawn)	-6.9	.	60.6*	-49.9	.	7.9	45.9*
COc1cc(CNc2ncnc3c2ncn3[C@H]2CN(Cc3cccc(C(F)(F)F)c3)C[C@@H](CO)O2)cc(OC)c1OC	5.5	.	11.1	-5.3	.	-9.0	.
COc1ccccc1C(=O)Nc1nc2ccccc2[nH]1	-73.6*	96.3*	97.8*	93.4*	-25.0	-6.5	91.8*
Oc1[nH]c2ccc(Br)cc2c1N=NC(=S)Nc1ccc(F)cc1	13.6	26.9	65.4*	21.5	15.9	-3.0	67.5*
O=C1NC[C@@H](CCCCN2CCN(CCC3CCCCC3)C(=O)C2=O)N(CC2CCCCC2)C1=O	.	.	.	2.2	.	.	.
Cc1nc(N2CCN(c3ccccc3O)CC2)c2c(-c3ccccc3)csc2n1	25.7	18.0	66.0*	12.2	13.9	45.3	65.8*
COc1ccc(C(O)c2nc(-c3ccc(N(C)C)cc3)cs2)cc1 (stereo not drawn)	-11.7	.	-131.0	-166.7	.	6.9	.
Cc1cc2c(OCC(O)CNCc3ccco3)cccc2[nH]1 (stereo not drawn)	0.4	-2.1	15.4	10.2	-4.2	3.6	.
CCN(CC)CCN(C(=O)c1cc2c(ccc3ccccc32)oc1=O)c1nc2cc3c(cc2s1)OCCO3	-1.7	74.6*	95.9*	-19.0	-10.8	-6.8	-10.8
